Data published in PubChem BioAssay (NCATS).
“And” between values parts separate entries of the source, which are not always exact repeats. Equal entries are not always repeated. Inconclusive results are not listed. Some compounds were tested as several samples or in several runs, with calls that do not always agree. The source made the active and inactive calls. Unless noted, calls come from the whole dose curve; as a rule, active = well fitted curve in the direction sought with a large enough effect; inconclusive = small, poorly fitted or top-dose-only effect, or another doubt; inactive = no such curve, though single readings can be large; an effect the other way counts as inactive or inconclusive.

Assays:
[1] = NFAT Signaling Pathway (AID 444; active = well fitted curve in either direction with a large enough effect, not every such curve was filed as active;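 note: carbachol stimulus at about its EC50 of 1 µM final; % is set by controls: 0 for no effect and ±100 for the full control effect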); conditions: Jurkat NFAT-bla M1, carbachol, beta-lactamase ratio, 5 h; at 17.2 µM (top of the series) unless noted
Procedure, shortened: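 Jurkat cells carrying an NFAT-driven β-lactamase reporter and co-transfected muscarinic M1 receptor were treated with compound plus carbachol (1 uM final, an EC50 level) for 5 h at 37 °C. CCF4 loading followed for 1 h at RT; 460/530 nm ratio gave %activity.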

[2] = Stat Signaling Pathway (AID 446; active = well fitted curve in either direction with a large enough effect, not every such curve was filed as active;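 note: ME-180 cervical cancer cells given 40 pM IL-6 alongside compound; SIE-controlled beta-lactamase reporter measured as 460/530 nm FRET emission ratio; % is set by controls: 0 for no effect and ±100 for the full control effect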)
Procedure, shortened: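 Normalization used AC90 stimulation (300 pM IL-6) and AC90 inhibition (125 nM pan-JAK inhibitor at 40 pM IL-6). The underlying signal is SIE-driven beta-lactamase in ME-180 cells after 5 h IL-6 exposure with compound.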

[3] = target: 3',5'-cyclic-AMP phosphodiesterase 4B (Homo sapiens) (UniProt Q07343); test: qHTS Assay for Inhibitors of PDE-IV (AID 607; active = well fitted activation curve with a large enough effect in the main read-out, with a control signal flat, not every such curve was filed as active; note: % of control where 0% means no effect)
Chain of 3',5'-cyclic-AMP phosphodiesterase 4B (Homo sapiens) (Q07343 whole entry, looked up): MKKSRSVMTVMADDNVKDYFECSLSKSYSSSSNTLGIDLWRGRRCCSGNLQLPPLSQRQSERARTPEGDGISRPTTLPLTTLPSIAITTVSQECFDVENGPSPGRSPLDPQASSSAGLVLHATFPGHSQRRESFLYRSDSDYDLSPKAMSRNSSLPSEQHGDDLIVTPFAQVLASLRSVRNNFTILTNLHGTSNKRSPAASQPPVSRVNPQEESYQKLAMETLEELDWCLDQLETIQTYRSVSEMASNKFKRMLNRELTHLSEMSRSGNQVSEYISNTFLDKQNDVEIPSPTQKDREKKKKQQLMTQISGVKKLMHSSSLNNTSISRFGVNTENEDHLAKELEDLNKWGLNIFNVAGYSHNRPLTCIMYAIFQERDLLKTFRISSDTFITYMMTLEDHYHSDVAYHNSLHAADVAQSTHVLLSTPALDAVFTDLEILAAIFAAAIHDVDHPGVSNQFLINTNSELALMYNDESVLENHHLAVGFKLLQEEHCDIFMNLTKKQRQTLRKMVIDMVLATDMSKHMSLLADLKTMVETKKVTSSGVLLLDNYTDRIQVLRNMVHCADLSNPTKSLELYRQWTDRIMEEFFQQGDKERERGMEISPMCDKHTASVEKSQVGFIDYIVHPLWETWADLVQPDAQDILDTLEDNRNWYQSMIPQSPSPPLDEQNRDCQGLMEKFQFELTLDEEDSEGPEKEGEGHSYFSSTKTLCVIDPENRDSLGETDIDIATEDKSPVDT
Procedure, shortened: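 HEK293 ACTOne cells with CNG channel (1000/well), endogenous PDE4; membrane potential dye, compounds up to 22.9 uM final. Fluorescence Ex 535/Em 590; RO 20-1724 (100 uM final) as reference.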

[4] = S16 Schwann cell viability assay (CellTiter-Glo assay) (AID 624031);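 note: native untransfected S16 rat Schwann cells; plate controls were DMSO-treated cells for no effect and cell-free wells for full effect; nearly all actives have a fitted effect of over 70% in size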
Procedure, shortened: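 Counter-screen for cytotoxicity: parental S16 rat Schwann cells lacking the PMP22 reporters, treated 24 h with compound, viability from cellular ATP by CellTiter-Glo luminescence, normalized to DMSO (0%) and no-cell wells.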

DIV14 = test: qHTS profiling for inhibitors of Plasmodium falciparum proliferation (AID 504749); note: nearly all actives have a fitted effect of over 60% in size; note: potency is the fitted concentration of half-maximal effect; conditions: P. falciparum in erythrocytes, SYBR Green DNA, 72 h; series mostly up to 12.8 µM
Procedure, shortened: (§1)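 Quantitative HTS: compounds pinned into medium, infected erythrocytes added (0.3% parasitemia, 2.5% hematocrit), 72 h culture at 37 C under 5% CO2. Saponin/Triton lysis with SYBR Green I, overnight RT, then fluorescence read.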

W2 = test: as above; conditions: P. falciparum in erythrocytes, SYBR Green DNA, 72 h; series mostly up to 12.8 µM
Procedure, shortened: as §1

[5] = target: Cytochrome P450 1A2 (Homo sapiens) (UniProt P05177); test: p450-cyp1a2 (AID 410; calls by dose curve; note: potency is the fitted concentration of half-maximal effect;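 for activity change, negative = inhibition: -100% = full effect of reference inhibitor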)
Chain of Cytochrome P450 1A2 (Homo sapiens) (P05177 whole entry, looked up): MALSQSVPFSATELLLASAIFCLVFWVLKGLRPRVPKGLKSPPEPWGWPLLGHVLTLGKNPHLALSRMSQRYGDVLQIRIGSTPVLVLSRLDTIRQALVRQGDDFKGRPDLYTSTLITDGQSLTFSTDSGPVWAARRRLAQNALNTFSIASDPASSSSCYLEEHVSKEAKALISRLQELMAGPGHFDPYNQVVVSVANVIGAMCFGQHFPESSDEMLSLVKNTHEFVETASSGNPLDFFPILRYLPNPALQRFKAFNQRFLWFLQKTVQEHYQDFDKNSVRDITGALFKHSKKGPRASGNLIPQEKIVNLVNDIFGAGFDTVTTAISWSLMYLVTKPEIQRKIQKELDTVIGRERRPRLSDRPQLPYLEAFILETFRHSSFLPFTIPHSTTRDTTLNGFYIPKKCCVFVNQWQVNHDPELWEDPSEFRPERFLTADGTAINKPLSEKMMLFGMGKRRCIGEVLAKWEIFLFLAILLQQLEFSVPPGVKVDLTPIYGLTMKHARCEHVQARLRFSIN
Procedure, shortened: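 O-Demethylation of luciferin 6' methyl ether by human CYP1A2 is monitored as luciferase luminescence. Substrate sits at Km (100uM); enzyme is 20nM. Values are scaled to 57 uM furafylline as maximal inhibition.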

[6] = target: Cytochrome P450 3A4 (Homo sapiens) (UniProt P08684); test: qHTS Assay for Activators of Cytochrome P450 3A4 (AID 885); note: nearly all actives have a fitted effect of over 65% in size
Chain of Cytochrome P450 3A4 (Homo sapiens) (P08684 whole entry, looked up): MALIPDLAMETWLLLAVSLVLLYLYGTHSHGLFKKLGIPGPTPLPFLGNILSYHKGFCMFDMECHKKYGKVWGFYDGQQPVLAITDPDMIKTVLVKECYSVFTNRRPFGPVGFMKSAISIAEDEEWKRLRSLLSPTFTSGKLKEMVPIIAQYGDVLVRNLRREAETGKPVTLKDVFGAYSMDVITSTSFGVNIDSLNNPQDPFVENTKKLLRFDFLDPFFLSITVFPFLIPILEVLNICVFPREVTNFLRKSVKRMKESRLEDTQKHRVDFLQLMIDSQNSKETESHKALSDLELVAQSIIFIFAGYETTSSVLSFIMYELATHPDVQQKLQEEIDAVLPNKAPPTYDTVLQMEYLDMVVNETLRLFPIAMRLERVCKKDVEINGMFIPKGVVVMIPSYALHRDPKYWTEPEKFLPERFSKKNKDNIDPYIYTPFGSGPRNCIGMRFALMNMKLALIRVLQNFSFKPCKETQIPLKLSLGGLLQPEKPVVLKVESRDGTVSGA
Procedure, shortened: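 Human CYP3A4 dealkylates Luciferin-PPXE to luciferin, which luciferase detection converts to light. Substrate was at its KM (25uM), buffer 200mM KPO4, reaction 60 min at RT.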

[7] = S16 Schwann cell PMP22 intronic element firefly luciferase assay (AID 624032);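 note: plate controls were DMSO for no effect and PTC124 positive control mean for full effect; nearly all actives have a fitted effect of over 30% in size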
Procedure, shortened: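 Rat S16 Schwann cells stably carrying a PMP22 intronic element-driven Fluc reporter were seeded overnight, then exposed to compounds for 24 h at 37 °C. Luminescence was normalized to PTC124 (positive control) and DMSO (0% activity).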

[8] = S16 Schwann cell PMP22 intronic element beta-lactamase assay (AID 624044; calls by dose curve;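 note: 0% = DMSO and -100% = potassium clavulanate positive control; nearly all actives have a fitted effect of over 15% in size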)
Procedure, shortened: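 Beta-lactamase reporter under a PMP22 intronic regulatory element in stable S16 rat Schwann cells; 24 h compound exposure. 460 nm blue signal normalized between DMSO (0%) and potassium clavulanate, with 535 nm FRET tracking viability; curves classed by r2 and response.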

CP203 = test: qHTS profiling for inhibitors of Plasmodium falciparum proliferation (AID 504749); note: nearly all actives have a fitted effect of over 60% in size; note: potency is the fitted concentration of half-maximal effect; conditions: P. falciparum in erythrocytes, SYBR Green DNA, 72 h; series mostly up to 12.8 µM
Procedure, shortened: as §1

CP260 = test: as above; conditions: P. falciparum in erythrocytes, SYBR Green DNA, 72 h; series mostly up to 12.8 µM
Procedure, shortened: as §1

CP265 = test: as above; conditions: P. falciparum in erythrocytes, SYBR Green DNA, 72 h; series mostly up to 12.8 µM
Procedure, shortened: as §1

CP335 = test: as above; conditions: P. falciparum in erythrocytes, SYBR Green DNA, 72 h; series mostly up to 12.8 µM
Procedure, shortened: as §1

[9] = Confirmation and Secondary Assay for Modulators of Hemoglobin Beta Chain Splicing at IVS2 654 locus (AID 910);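 note: per-well total GFP intensity by laser scanning cytometry after 2-day treatment; % of control where 0% means no effect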
Procedure, shortened: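 HeLa cells stably carrying EGFP interrupted by mutant beta-globin IVS2-654 intron (CMV-driven) were treated with compound for 2 days at 37C; corrected splicing was scored as total peak GFP intensity per well (488 nm excitation, 500-520 nm emission).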

[10] = Confirmation and Secondary Assay for Modulators of Hemoglobin Beta Chain Splicing at IVS2 705 locus (AID 930);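 note: HeLa cells stably expressing the EGFP-705 splicing reporter; GFP fluorescence per well restored by corrected splicing of the IVS2-705 intron in EGFP; % of control where 0% means no effect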
Procedure, shortened: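 First, HeLa EGFP-705 cells are seeded at 500/well in Optimem with 2% FCS and left overnight. Next, compound or DMSO is added for 2 days. Finally wells are laser-scanned and total peak GFP intensity scored.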

[11] = target: Cytochrome P450 3A4 (Homo sapiens) (UniProt P08684); test: qHTS Assay for Inhibitors and Substrates of Cytochrome P450 3A4 (AID 884); note: potency is the fitted concentration of half-maximal effect; nearly all actives have a fitted effect of over 50% in size
Procedure, shortened: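 Luminescent readout of luciferin produced by CYP3A4 (20 nM) dealkylation of Luciferin-PPXE, 25 uM (its KM). NADPH-driven reaction ran 60 min at RT after 10 min compound preincubation; data scaled to 57 uM ketoconazole as 100% inhibition.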

[12] = target: Cytochrome P450 2D6 (Homo sapiens) (UniProt P10635); test: qHTS Assay for Inhibitors and Substrates of Cytochrome P450 2D6 (AID 891); note: nearly all actives have a fitted effect of over 60% in size; note: potency is the fitted concentration of half-maximal effect;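 for activity change, negative = inhibition: luciferin methyl ether substrate demethylated by CYP2D6 with NADPH regeneration; % is set by controls: 0 for no effect and ±100 for the full control effect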
Chain of Cytochrome P450 2D6 (Homo sapiens) (P10635 whole entry, looked up): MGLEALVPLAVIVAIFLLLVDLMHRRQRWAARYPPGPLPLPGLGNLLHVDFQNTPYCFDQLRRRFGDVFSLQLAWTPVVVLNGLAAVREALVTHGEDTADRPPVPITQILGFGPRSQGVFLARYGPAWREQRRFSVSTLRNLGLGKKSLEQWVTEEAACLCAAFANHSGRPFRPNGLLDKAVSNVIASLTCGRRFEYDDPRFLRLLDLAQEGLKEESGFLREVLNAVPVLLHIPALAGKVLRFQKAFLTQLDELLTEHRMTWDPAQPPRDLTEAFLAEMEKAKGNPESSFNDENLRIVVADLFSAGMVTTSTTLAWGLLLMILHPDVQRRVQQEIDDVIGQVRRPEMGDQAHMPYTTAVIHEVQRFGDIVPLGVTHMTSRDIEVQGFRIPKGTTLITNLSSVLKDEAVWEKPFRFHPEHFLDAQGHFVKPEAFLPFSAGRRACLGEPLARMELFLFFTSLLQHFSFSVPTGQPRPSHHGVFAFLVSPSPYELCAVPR
Procedure, shortened: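 Luminescent read-out of luciferin formed by 5 nM human CYP2D6 demethylating 30 uM Luciferin-ME EGE (Km level) over 60 min at room temperature after NADPH regeneration addition. Data normalized to full inhibition by 1.43 uM quinidine.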

[13] = AP1 Signaling Pathway (AID 357; active = well fitted curve in either direction with a large enough effect, not every such curve was filed as active;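 note: ME-180 reporter cells stimulated with EGF at its EC50 level; % is set by controls: 0 for no effect and ±100 for the full control effect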)
Procedure, shortened: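 A ratiometric CCF4 readout (405 nm excitation; 460 and 530 nm emission) quantified AP-1-driven beta-lactamase in ME-180 cells after 5 h with compound and EC50 EGF; AC50 values were derived for activators and inhibitors.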

DFO2036 = test: qHTS profiling for inhibitors of Plasmodium falciparum proliferation (AID 504749); note: nearly all actives have a fitted effect of over 60% in size; note: potency is the fitted concentration of half-maximal effect; conditions: P. falciparum in erythrocytes, SYBR Green DNA, 72 h; series mostly up to 12.8 µM
Procedure, shortened: as §1

COC(=O)[C@@H]1[C@@H]2C[C@H]3c4[nH]c5cc(OC)ccc5c4CCN3C[C@@H]2C[C@H](OC(=O)/C=C\c2cc(OC)c(OC)c(OC)c2)[C@H]1OC
active: Potency (DIV14) 5730 nM | Potency (W2) 1810 nM
inactive: activity change, negative = inhibition [1] 0.402% | outcome [2] | outcome [3] | outcome [4]

CC1(C)S[C@@H]2[C@H](NC(=O)[C@@H](N)c3ccccc3)C(=O)N2[C@H]1C(=O)O[C@H]1OC(=O)c2ccccc21
inactive: Potency [5] | outcome [3] | Potency [6] | outcome [4] | Potency [7] | Potency [8] | Potency (CP203) | Potency (CP260) | Potency (CP265) | Potency (CP335) | Potency (DIV14) | Potency (W2)

O=C(OC[C@@H](O)CO)c1ccccc1Nc1ccnc2cc(Cl)ccc12
inactive: outcome [2] | outcome [3] | outcome [4] | Potency (CP203) | Potency (CP260) | Potency (CP265) | Potency (CP335)

FC(F)(F)c1ccccc1-c1ccc2ncnc(NC3CCNCC3)c2c1
inactive: activity change, negative = inhibition [1] 2.61% [at 7.69 µM] | outcome [2] | outcome [3] | Potency [9] | Potency [10]

COc1ccc(-c2cc(=O)c3c(O)cc(O)cc3o2)cc1
active: Potency [11] 2.51 µM and 7.94 µM and 3.16 µM
inactive: outcome [3] | Potency [6] | Potency [9] | Potency [10]

O=C(O)[C@@H]1[C@@H]2C[C@H]3c4[nH]c5ccccc5c4CCN3C[C@@H]2CC[C@@H]1O
12.6 µM (active) and inactive: Potency [5]
inactive: outcome [2] | outcome [3] | outcome [4] | Potency [7] | Potency [8] | Potency (CP203)

O=c1cc(-c2cccc(O)c2)oc2cc(O)ccc12
inactive: outcome [3] | Potency [6] | Potency [12]
active: Potency [5] 5.01 µM | Potency [11] 12.6 µM

NC[C@@H]1O[C@@H](O[C@H]2[C@H](O)[C@H](O[C@@H]3O[C@H](CO)[C@@H](O)[C@H](N)[C@@H]3O)[C@@H](N)C[C@H]2N)[C@H](N)C[C@@H]1O
inactive: outcome [13] | outcome [3] | outcome [4] | Potency [7] | Potency [8] | Potency (CP203) | Potency (CP260) | Potency (CP265) | Potency (CP335) | Potency (DFO2036) | Potency (DIV14) | Potency (W2)

O=C1C=CC(=O)c2c1ccc1c2ccc2ccccc21
active: Potency [5] 0.794 µM | activity change, negative = inhibition [1] -25.7%
inactive: outcome [3]

CN1CCC[C@@H](CC2c3ccccc3Sc3ccccc32)C1
inactive: Potency [5] | outcome [3] | Potency (CP335)
active: activity change, negative = inhibition [1] -49.6% | Potency [12] 316 nM | Potency (DIV14) 2280 nM | Potency (W2) 1440 nM
